In the supplement of paper PMC8728848:
Many of the other results were omitted from the sample, so the strongest signals are more common in it than they were.

Key:
Experiment in all cases: glycan array binding signal (z-score within array); higher = stronger binding
Details in all cases: glycan notation: IUPAC condensed, linker removed
[1] = biological target: Fuc(a1-2)Gal(b1-3)GlcNAc(b1-2)Man(a1-3)[Fuc(a1-2)Gal(b1-3)GlcNAc(b1-2)Man(a1-6)]Man(b1-4)GlcNAc(b1-4)GlcNAc
In short: (§1)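 Arrays were curated from the Consortium for Functional Glycomics database, 3228 in total, and kept only where the protein sequence was available. Binding is expressed as a within-array Z-score. This score was averaged across arrays of the same protein sequence at different concentrations or buffers and across linkers, and negative values can be read as non-binding.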

[2] = biological target: Fuc(a1-2)Gal(b1-3)[Fuc(a1-4)]GlcNAc(b1-2)Man(a1-3)[Fuc(a1-2)Gal(b1-3)[Fuc(a1-4)]GlcNAc(b1-2)Man(a1-6)]Man(b1-4)GlcNAc(b1-4)GlcNAc
In short: as §1

[3] = biological target: Fuc(a1-2)[Gal(a1-4)]Gal(b1-4)GlcNAc
In short: as §1

Gal(a1-3)Gal(b1-4)Glc = biological target: Gal(a1-3)Gal(b1-4)Glc
In short: as §1

Gal(a1-4)Gal(b1-4)GlcNAc = biological target: Gal(a1-4)Gal(b1-4)GlcNAc
In short: as §1

Gal(b1-3)GalNAc = biological target: Gal(b1-3)GalNAc
In short: as §1

[4] = biological target: Gal(b1-4)GlcNAc(a1-6)Gal(b1-4)GlcNAc
In short: as §1

[5] = biological target: Gal(b1-4)GlcNAc(b1-3)Gal(b1-4)GlcNAc(b1-3)Gal(b1-4)GlcNAc
In short: as §1

[6] = biological target: Gal(b1-4)GlcNAc(b1-3)[Gal(b1-4)GlcNAc(b1-6)]Gal(b1-4)GlcNAc
In short: as §1

Gal3S(b1-3)GlcNAc = biological target: Gal3S(b1-3)GlcNAc
In short: as §1

[7] = biological target: Gal3S(b1-3)[Fuc(a1-4)]GlcNAc
In short: as §1

Gal3S4S(b1-4)GlcNAc = biological target: Gal3S4S(b1-4)GlcNAc
In short: as §1

Gal6S(b1-4)GlcNAc = biological target: Gal6S(b1-4)GlcNAc
In short: as §1

Gal6S(b1-4)GlcNAc6S = biological target: Gal6S(b1-4)GlcNAc6S
In short: as §1

GalNAc(a1-3)Gal = biological target: GalNAc(a1-3)Gal
In short: as §1

[8] = biological target: GalNAc(b1-4)GlcNAc(b1-2)Man(a1-3)[GalNAc(b1-4)GlcNAc(b1-2)Man(a1-6)]Man(b1-4)GlcNAc(b1-4)GlcNAc
In short: as §1

GlcA(b1-3)GlcNAc = biological target: GlcA(b1-3)GlcNAc
In short: as §1

GlcA(b1-6)Gal = biological target: GlcA(b1-6)Gal
In short: as §1

[9] = biological target: GlcNAc(b1-4)GlcNAc(b1-4)GlcNAc
In short: as §1

[10] = biological target: Man(a1-3)[Man(a1-6)]Man(a1-6)[Man(a1-3)]Man(b1-4)GlcNAc(b1-4)GlcNAc
In short: as §1

Man(b1-4)GlcNAc = biological target: Man(b1-4)GlcNAc
In short: as §1

Neu5Ac(a2-3)Gal = biological target: Neu5Ac(a2-3)Gal
In short: as §1

[11] = biological target: Neu5Ac(a2-3)Gal(b1-4)[Fuc(a1-3)]GlcNAc
In short: as §1

[12] = biological target: Neu5Ac(a2-6)Gal(b1-4)GlcNAc(b1-2)Man(a1-3)Man(b1-4)GlcNAc(b1-4)GlcNAc
In short: as §1

[13] = biological target: Neu5Ac(a2-6)Gal(b1-4)GlcNAc(b1-2)Man(a1-6)[GlcNAc(b1-2)Man(a1-3)]Man(b1-4)GlcNAc(b1-4)GlcNAc
In short: as §1

[14] = biological target: Neu5Ac(a2-8)Neu5Ac(a2-3)[GalNAc(b1-4)]Gal(b1-4)Glc
In short: as §1

[15] = biological target: Neu5Ac(a2-8)Neu5Ac(a2-8)Neu5Ac(a2-8)Neu5Ac(a2-3)[GalNAc(b1-4)]Gal(b1-4)Glc
In short: as §1

[16] = biological target: Neu5Gc(a2-3)Gal(b1-4)GlcNAc
In short: as §1

[17] = biological target: Fuc(a1-2)Gal(b1-4)GlcNAc(b1-2)Man(a1-3)[Fuc(a1-2)Gal(b1-4)GlcNAc(b1-2)Man(a1-6)]Man(b1-4)GlcNAc(b1-4)GlcNAc
In short: as §1

[18] = biological target: Fuc(a1-2)Gal(b1-4)[Fuc(a1-3)]GlcNAc(b1-2)Man(a1-3)[Fuc(a1-2)Gal(b1-4)[Fuc(a1-3)]GlcNAc(b1-2)Man(a1-6)]Man(b1-4)GlcNAc(b1-4)GlcNAc
In short: as §1

[19] = biological target: Fuc(a1-2)[Gal(a1-3)]Gal(b1-4)GlcNAc(b1-2)Man(a1-3)[Fuc(a1-2)[Gal(a1-3)]Gal(b1-4)GlcNAc(b1-2)Man(a1-6)]Man(b1-4)GlcNAc(b1-4)GlcNAc
In short: as §1

[20] = biological target: Fuc(a1-2)[GalNAc(a1-3)]Gal(b1-4)GlcNAc(b1-2)Man(a1-3)[GalNAc(a1-3)[Fuc(a1-2)]Gal(b1-4)GlcNAc(b1-2)Man(a1-6)]Man(b1-4)GlcNAc(b1-4)GlcNAc
In short: as §1

[21] = biological target: Fuc(a1-3)[Gal(b1-4)]Glc6S
In short: as §1

[22] = biological target: Fuc(a1-3)[Gal(b1-4)]GlcNAc
In short: as §1

[23] = biological target: Fuc(a1-3)[Gal(b1-4)]GlcNAc(b1-2)Man(a1-3)[Fuc(a1-3)[Gal(b1-4)]GlcNAc(b1-2)Man(a1-6)]Man(b1-4)GlcNAc(b1-4)GlcNAc
In short: as §1

[24] = biological target: Fuc(a1-3)[Gal3S(b1-4)]GlcNAc
In short: as §1

Gal(a1-6)Glc = biological target: Gal(a1-6)Glc
In short: as §1

[25] = biological target: Gal(b1-3)Gal(b1-4)GlcNAc(b1-2)Man(a1-3)[Gal(b1-3)Gal(b1-4)GlcNAc(b1-2)Man(a1-6)]Man(b1-4)GlcNAc(b1-4)GlcNAc
In short: as §1

[26] = biological target: Gal(b1-3)[Neu5Ac(a2-6)]GalNAc
In short: as §1

[27] = biological target: Gal(b1-4)GalNAc(b1-3)[Fuc(a1-2)]Gal(b1-4)GlcNAc
In short: as §1

Gal(b1-4)Glc = biological target: Gal(b1-4)Glc
In short: as §1

[28] = biological target: Gal(b1-4)GlcNAc(b1-2)Man(a1-3)[Man(a1-6)]Man(b1-4)GlcNAc(b1-4)GlcNAc
In short: as §1

[29] = biological target: Gal(b1-4)GlcNAc(b1-3)Gal(b1-4)GlcNAc
In short: as §1

[30] = biological target: Gal3S(b1-4)[Fuc(a1-3)]Glc
In short: as §1

Gal4S(b1-4)GlcNAc = biological target: Gal4S(b1-4)GlcNAc
In short: as §1

[31] = biological target: GlcNAc(a1-4)Gal(b1-4)GalNAc
In short: as §1

[32] = biological target: GlcNAc(a1-4)Gal(b1-4)GlcNAc(b1-3)Gal(b1-4)GlcNAc
In short: as §1

[33] = biological target: GlcNAc(b1-2)Man(a1-3)[GlcNAc(b1-2)Man(a1-6)]Man(b1-4)GlcNAc(b1-4)GlcNAc
In short: as §1

[34] = biological target: Man(a1-3)[Man(a1-6)]Man(b1-4)GlcNAc(b1-4)GlcNAc
In short: as §1

[35] = biological target: Neu5Ac(a2-3)Gal(b1-3)GalNAc
In short: as §1

[36] = biological target: Neu5Ac(a2-3)Gal(b1-3)[Fuc(a1-4)]GlcNAc(b1-3)Gal(b1-4)[Fuc(a1-3)]GlcNAc
In short: as §1

[37] = biological target: Neu5Ac(a2-3)Gal(b1-4)[Fuc(a1-3)]GlcNAc(b1-6)[Gal(b1-3)]GalNAc
In short: as §1

[38] = biological target: Neu5Ac(a2-6)Gal(b1-4)GlcNAc
In short: as §1

B1: Adiponectin (Rattus norvegicus), Q8K3R4 (protein)
chain: MLLLQALLFLLILPSHEGITATEGPGALVPPPKETCAGWMAGIPGYPGHNGIPGRDGRDGTPGEKGEKGDAGVLGPKGDPGDAGMTGAEGPRGFPGTPGRKGEPGEAAYMYHSAFSVGLETRVTVPNVPIRFTKIFYNQQNHYDGSTGKFHCNIPGLYYFSYHITVYMKDVKVSLFKKDKAVLFTYDQYQEKNVDQASGSMLLHLEVGDQVWLQVYGEGDNNGLYADNVNDSTFTGFLLYHDTN
glycan array binding signal (z-score) [1]: 4.69
glycan array binding signal (z-score) [2]: 2.87
glycan array binding signal (z-score) [3]: -0.75
glycan array binding signal (z-score) (Gal(a1-3)Gal(b1-4)Glc): 2.17
glycan array binding signal (z-score) (Gal(a1-4)Gal(b1-4)GlcNAc): -0.311
glycan array binding signal (z-score) (Gal(b1-3)GalNAc): -0.573
glycan array binding signal (z-score) [4]: -0.335
glycan array binding signal (z-score) [5]: 3.09
glycan array binding signal (z-score) [6]: 0.332
glycan array binding signal (z-score) (Gal3S(b1-3)GlcNAc): -0.814
glycan array binding signal (z-score) [7]: 1.13
glycan array binding signal (z-score) (Gal3S4S(b1-4)GlcNAc): 0.706
glycan array binding signal (z-score) (Gal6S(b1-4)GlcNAc): 1.04
glycan array binding signal (z-score) (Gal6S(b1-4)GlcNAc6S): -0.915
glycan array binding signal (z-score) (GalNAc(a1-3)Gal): 2.96
glycan array binding signal (z-score) [8]: 4.32
glycan array binding signal (z-score) (GlcA(b1-3)GlcNAc): -0.577
glycan array binding signal (z-score) (GlcA(b1-6)Gal): -0.389
glycan array binding signal (z-score) [9]: 4.87
glycan array binding signal (z-score) [10]: -0.767
glycan array binding signal (z-score) (Man(b1-4)GlcNAc): 0.155
glycan array binding signal (z-score) (Neu5Ac(a2-3)Gal): 0.212
glycan array binding signal (z-score) [11]: 0.007
glycan array binding signal (z-score) [12]: 0.717
glycan array binding signal (z-score) [13]: -0.838
glycan array binding signal (z-score) [14]: 0.022
glycan array binding signal (z-score) [15]: 0.861
glycan array binding signal (z-score) [16]: -0.295

B2: Neuropilin-1 (Homo sapiens), O14786 (protein)
chain: FKCMEALGMESGEIHSDQITASSQYSTNWSAERSRLNYPENGWTPGEDSYREWIQVDLGLLRFVTAVGTQGAISKETKKKYYVKTYKIDVSSNGEDWITIKEGNKPVLFQGNTNPTDVVVAVFPKPLITRFVRIKPATWETGISMRFEVYGCKITDYPCSGMLGMVSGLISDSQITSSNQGDRNWMPENIRLVTSRSGWALPPAPHSYINEWLQIDLGEEKIVRGIIIQGGKHRENKVFMRKFKIGYSNNGSDWKMIMDDSKRKAKSFEGNNNYDTPELRTFPALSTRFIRIYPERATHGGLGLRMELLGCEVE
glycan array binding signal (z-score) [1]: 1.14
glycan array binding signal (z-score) [17]: 5.83
glycan array binding signal (z-score) [18]: 4.73
glycan array binding signal (z-score) [19]: 6.43
glycan array binding signal (z-score) [20]: 5.34
glycan array binding signal (z-score) [21]: 0.455
glycan array binding signal (z-score) [22]: -0.168
glycan array binding signal (z-score) [23]: 10.4
glycan array binding signal (z-score) [24]: -0.158
glycan array binding signal (z-score) (Gal(a1-6)Glc): -0.168
glycan array binding signal (z-score) [25]: 6.05
glycan array binding signal (z-score) [26]: -0.23
glycan array binding signal (z-score) [27]: -0.281
glycan array binding signal (z-score) (Gal(b1-4)Glc): -0.292
glycan array binding signal (z-score) [28]: -0.228
glycan array binding signal (z-score) [29]: -0.228
glycan array binding signal (z-score) [30]: 0.036
glycan array binding signal (z-score) (Gal4S(b1-4)GlcNAc): -0.235
glycan array binding signal (z-score) (Gal6S(b1-4)GlcNAc): -0.225
glycan array binding signal (z-score) [8]: 0.263
glycan array binding signal (z-score) (GlcA(b1-6)Gal): -0.189
glycan array binding signal (z-score) [31]: 1.27
glycan array binding signal (z-score) [32]: -0.004
glycan array binding signal (z-score) [33]: -0.176
glycan array binding signal (z-score) [34]: -0.133
glycan array binding signal (z-score) [35]: -0.216
glycan array binding signal (z-score) [36]: 0.065
glycan array binding signal (z-score) [37]: 0.942
glycan array binding signal (z-score) [38]: -0.254
